According to ChEMBL document CHEMBL3988442, “University of Dundee, Small-Polar-MMV Screening Library” (2021):

What follows are molecules tested against T1, Aspartate--tRNA(Asp/Asn) ligase (Mycobacterium tuberculosis (strain ATCC 25618 / H37Rv)) (UniProt P9WFW3) (assay: Assay for Asp RNA synthetase-1 from Mycobacterium tuberculosis). Conditions: 30 µM.
T1 sequence (whole entry): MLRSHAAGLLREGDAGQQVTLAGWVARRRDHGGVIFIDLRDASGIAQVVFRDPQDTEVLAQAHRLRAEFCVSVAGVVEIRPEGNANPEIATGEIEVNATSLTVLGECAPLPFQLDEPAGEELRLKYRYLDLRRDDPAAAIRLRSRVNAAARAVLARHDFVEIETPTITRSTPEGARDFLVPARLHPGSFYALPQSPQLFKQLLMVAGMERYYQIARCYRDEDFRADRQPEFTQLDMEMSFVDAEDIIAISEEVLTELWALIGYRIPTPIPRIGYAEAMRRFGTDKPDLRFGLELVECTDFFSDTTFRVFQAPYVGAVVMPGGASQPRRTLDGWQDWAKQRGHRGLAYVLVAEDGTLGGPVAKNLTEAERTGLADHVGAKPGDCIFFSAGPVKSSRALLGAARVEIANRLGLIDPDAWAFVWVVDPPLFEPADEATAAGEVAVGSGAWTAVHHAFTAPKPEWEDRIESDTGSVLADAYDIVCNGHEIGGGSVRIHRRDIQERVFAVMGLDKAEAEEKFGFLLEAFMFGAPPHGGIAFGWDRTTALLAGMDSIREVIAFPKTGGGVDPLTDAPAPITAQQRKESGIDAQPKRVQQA
Assay type: functional
Design: scale not given: in the data most compounds retested in dose-response had high values

SMILES	Percent Effect
COc1ccc(CNC2CCCN(Cc3noc(C)n3)C2)cc1F (centres undefined)	1.37%
Cc1cc(C(=O)N2CCC3(CCCN(CC4CC4)C3=O)C2)c(C)n1C (centres undefined)	-1.12%
CO[C@H]1CCN(Cc2cnn(C)c2)[C@@H]2CN(Cc3cccnc3)C[C@H]12	3.14%
CC(C)NC(=O)CC1COC2(CCN(Cc3ccccc3)CC2)C1 (centres undefined)	-2.02%
CC(=O)NC1CCCN(C(=O)NCc2cccnc2N(C)C)C1 (centres undefined)	-7.86%
CCS(=O)(=O)N1CCC[C@]2(C(=O)N(C)C)CN(c3ccccn3)C[C@@H]2C1	0.903%
CS(=O)(=O)Cc1cccc(C(=O)N2CCCC(n3cccn3)C2)c1 (centres undefined)	-2.52%
Cc1nnc2n1CCN(C(=O)c1cn(-c3ccccc3Cl)nn1)C2	-0.98%
COCCOc1cccc(C(=O)N2CCCC(n3ccnc3C)C2)c1 (centres undefined)	-2.52%
COc1ccccc1[C@@H]1CN(Cc2cc(C(C)(C)C)[nH]n2)C[C@H]1C(=O)O	1.28%
CCOCC(O)CN1CCN(C(=O)CC(C)(C)C)CC1 (centres undefined)	-3.73%
O=C(CCC1CCCO1)NCc1ccnc(-n2cccn2)c1 (centres undefined)	7.84%
COc1ccccc1CC(=O)N1CCC(NCc2cccnc2)CC1	1.11%
Cn1cc(CNCCOc2ccc(F)c(F)c2)c(-c2cccnc2)n1	7.32%
CS(=O)(=O)NCC1CCCN(C(=O)Nc2ccccc2Cl)C1 (centres undefined)	-5.99%
FC(F)(F)c1cc(N2CCc3ncnc(NC4CC4)c3CC2)ncn1	5.62%
CS(=O)(=O)c1ccccc1C(=O)NCCCN1CCc2ccccc2C1	-6.45%
Cc1nc(CNCC2CCCN2c2cccnn2)no1 (centres undefined)	-2.08%
Cc1cc(OCC(=O)N2CCCC(c3noc(C)n3)C2)no1 (centres undefined)	-1.75%
